# Shown are actives, neighbours in structure and some others; about 1.9% of the full set was active somewhere.
# PABP1 MLLE inh – inhibitors of microRNA-mediated deadenylation, human PABP1 MLLE binding; 0.36% of 360,000 active; inhibition, % at 20 µM; AID 588489; GST-MLLE / FITC-PAM2 fluorescence polarization; in the data active = inhibition above about 35%, passing the limit was not always enough;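 note: plate controls were DMSO wells with GST-MLLE for no effect and wells lacking GST-MLLE protein for full effect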
# eIF4H FP inh – inhibitors of RNA binding by human eIF4H. inhibition, % at 35 µM. eIF4H fluorescence polarization binding assay. AID 2012. 0.94% of 290,000 active. Q15056;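 note: calls also rest on retests at 20 µM and on dose response follow-up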
# PABP polyA inh – blocks human PABP binding to poly(A) RNA | 1% of 290,000 active | calls only at 35 µM | AID 2014 | fluorescence polarization;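 note: calls also rest on retests at 20 µM and on dose response follow-up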
# eIF4E-4G inh – blocks eIF4E binding to eIF4G. AID 782. P63073+Q04637. 0.37% of 220,000 active. inhibition, % at 21.7 µM. TR-FRET eIF4E-eIF4GI(517-606) binding, 2 h;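 active = inhibition above about 30%, limit read from the data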;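 note: 0% = full FRET control wells and 100% = background wells lacking eIF4GI fragment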
# 14-3-3 Bad inh – disrupts binding of bovine 14-3-3 zeta to phospho-Bad peptide; P63103; TR-FRET 14-3-3zeta/Dy647-pBad peptide displacement, 1 h; inhibition, % at 21.7 µM; 0.71% of 220,000 active;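 active = inhibition above about 70%, limit read from the data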;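 note: 0% = full 14-3-3 plus peptide FRET controls and 100% = background without 14-3-3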
# Target sequence (P63103 whole entry, looked up): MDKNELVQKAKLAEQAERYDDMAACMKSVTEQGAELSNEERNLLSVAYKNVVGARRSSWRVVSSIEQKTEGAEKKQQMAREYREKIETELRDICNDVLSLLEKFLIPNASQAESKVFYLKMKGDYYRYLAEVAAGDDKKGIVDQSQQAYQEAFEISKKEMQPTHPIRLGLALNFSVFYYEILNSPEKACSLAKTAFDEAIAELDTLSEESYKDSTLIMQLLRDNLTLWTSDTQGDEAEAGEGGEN
# An asterisk follows results filed as active; i = inactive; ? = inconclusive; · = not tested or not shown; + = active, no number; [ ] = remark or other dose. Unless noted, the rule behind the calls is not given here.
SMILES,PABP1 MLLE inh,eIF4H FP inh,PABP polyA inh,eIF4E-4G inh,14-3-3 Bad inh
Cc1cc2cc(C(c3nnnn3Cc3ccccc3)N3CCc4ccccc43)c(=O)[nH]c2cc1C (centres undefined),3.7,-4.1,i,-30.3,-22.1
Cc1cccc(-n2c(O)c(C=Nc3ccccc3-c3n[nH]c(=S)[nH]c3=O)c3ccccc3c2=O)n1,37.7,-5.0,i,49.8*,-6.0
C[C@@H](O)C1NC(=O)[C@H](CCCCN)NC(=O)c2cc([N+](=O)[O-])cc(I)c2NCCC[C@@H](C(N)=O)NC1=O (some centres undefined),4.1,-10.1,i,34.0*,2.6
Cn1c(=O)c(=O)n(C)c2cc(S(=O)(=O)CCC(=O)Nc3ccccc3C(F)(F)F)ccc21,3.1,·,·,·,·
COc1ccc2c(=O)c3c(=O)n(Cc4ccco4)c(-c4ccco4)nc3oc2c1,7.8,86.0*,+,1.3,-8.3
CCCCCCCNC1=CC(=O)CC(c2ccco2)C1 (centres undefined),-13.3,93.1*,+,3.0,-8.0
O=C(c1ccc2nc(-c3ccco3)c(-c3ccco3)nc2c1)N1CCN(c2ncccn2)CC1,24.2,85.0*,+,9.0,17.6
CCOC(=O)CC(=O)CSc1nc(-c2ccc3c(c2)OCO3)cc(C(F)(F)F)c1C#N,5.1,?,+,10.9,8.1
O=C(CN1CCN(CCO)CC1)Nc1ccccc1,9.1,-3.7,i,3.4,73.3*
CCC(=O)NC(=S)Nc1ccc(S(=O)(=O)N2CCN(C)CC2)cc1,-0.4,-3.7,i,7.5,-10.7
COc1ccccc1CN(C)C(=O)COC(=O)c1cc(C)oc1C,-27.3,·,·,·,·
COc1ccc(CC(=O)OCn2nnc3ccccc3c2=O)cc1OC,9.7,92.0*,+,-3.4,0.2
COc1cccc2c1NC(C(=O)O)C1CC=CC21 (centres undefined),22.4,95.6*,+,48.3*[fluorescence artefact?],42.5
Cc1ccc(-n2c(O)c(C=Nc3ccccc3-c3n[nH]c(=S)[nH]c3=O)c3ccccc3c2=O)cc1C,32.9,12.8,i,8.5,-5.4
CC(CCc1ccccc1)NC(=O)COC(=O)c1cccnc1Cl (centres undefined),-37.1,·,·,·,·
Cc1cccc(C(=O)NC2CCN(CC(=O)Nc3ccccc3Cl)CC2)c1,3.2,-10.3,i,·,·
Cc1ccc(N(C(=O)Nc2ccccc2)C2=NCCC2)cc1,10.0,88.3*,+,-1.7,4.5
Cc1ncsc1CCC(=O)N1CCCC(C(=O)c2ccc3c(c2)OCO3)C1 (centres undefined),-6.3,-4.9,i,5.5,-2.5
C[C@H]1CN([C@@H](C)CO)C(=O)CCCn2nncc2CO[C@H]1CN(C)C(=O)Cc1ccccc1,12.8,·,·,·,·
c1ccc(Cc2nn3c(-c4ccncc4)nnc3s2)cc1,37.8*,3.6,i,11.5,3.1
COc1ccc(OC)c(N=c2oc3c(OC)cccc3cc2C(=O)NCc2ccco2)c1,14.8,118.2*,i,·,·
N#Cc1c(NCCN)nc(NCc2ccccc2)c2c1CCN(Cc1ccccc1)C2,-10.9,61.9*,+,·,·
N#C/C(=C1/C(=O)Nc2ccc(Br)cc21)c1ccccn1,0.5,2.8,i,0.6,-11.4
O=C(Nc1cc2c(oc1=O)CCCC2=O)c1ccc(Cl)cc1,0.1,73.7*,+,23.7,-1.3
C/C(=N\Nc1ccc(C(=O)O)cc1)c1ccc(Br)cc1,13.9,50.9*,i,0.0,-1.5
SMILES,PABP1 MLLE inh,eIF4H FP inh,PABP polyA inh,eIF4E-4G inh,14-3-3 Bad inh
CC1=NN2C(=N)/C(=C\c3cc(C)n(-c4ccccc4)c3C)C(=O)N=C2S1,7.4,-2.7,i,-2.8,-19.7
Clc1ccccc1-c1ccc(CN2CCN(c3ccccc3)CC2)o1,2.5,-8.6,i,-8.7,73.3*
NS(=O)(=O)c1ccc(NC(=O)C2(c3ccccc3)CCCC2)cc1,-14.6,?,+,1.5,-1.9
O=C(c1cccc(S(=O)(=O)N2CCOCC2)c1)N1CCN(C/C=C/c2ccccc2)CC1,-0.8,·,·,·,·
COc1cccc(NC(=O)c2ccccc2-c2ccccc2)c1,5.8,13.2,i,-8.3,3.4
Cc1cccc(N2CC(O)(c3cccs3)[N+]3=C2CCCC3)c1 (centres undefined),-2.1,-0.7,i,1.0,1.4
Nc1nc(-c2ccccc2)c(-c2ccccc2)n1N,3.5,54.0,+,·,·
CCOc1ccc(NC(=S)NC(=O)c2c(Cl)c(C)nn2C)c([N+](=O)[O-])c1,40.4*,2.5,i,-3.5,8.1
O=C(NCc1ccccc1)C1Nc2ccc(OC(F)(F)F)cc2C2C=CCC12 (centres undefined),-0.2,·,·,·,·
COc1cccc(/C=C2\C(=O)C(=O)c3ccccc32)c1,37.8*,-2.5,i,4.0,6.6
Cn1c(=O)c2sccc2n(Cc2cccc(Br)c2)c1=O,7.8,3.1,i,·,·
COc1cccc(-c2nc(CS(=O)(=O)CC(=O)NC3CCCCCC3)c(C)o2)c1,-3.6,2.3,i,·,·
C[n+]1ccccc1/C=C/c1c(F)cccc1F,-106.0,62.8,+,·,·
CCc1nnc(NC(=O)CSc2sc3c(O)cc(=O)[nH]c3c2C#N)s1,-26.5,90.0*,+,·,·
O=c1[nH]cnc2c1ncn2[C@@H]1O[C@H](COS(=O)(=O)O)[C@@H](O)[C@H]1O,7.7,·,·,·,·
Cc1cc(C)c(S(=O)(=O)N2CCN(CCN3C(=O)c4cccc5cccc(c45)C3=O)CC2)cc1[N+](=O)[O-],·,8.8,i,-1.2,-5.8
COc1ccc(NC(=O)CC2Sc3ncnn3C2=O)cc1 (centres undefined),43.1*,-15.9,i,1.2,10.2
C[C@H](CO)N1C[C@H](C)[C@@H](CN(C)C(=O)Nc2ccc3c(c2)OCO3)Oc2c(NC(=O)Nc3ccc(C(F)(F)F)cc3)cccc2C1=O,-1.3,·,·,·,·
CC[N+](C)(C)CC/C=C1/c2ccccc2Sc2ccc(Cl)cc21,-0.5,-2.6,i,85.8*,-2.7
C=CCOC(=O)c1cc(-c2ccc(/C=C3\C(=O)NC(=O)C(C#N)=C3C)o2)ccc1Cl,-12.6,70.8*,+,60.3*[fluorescence artefact?],92.3*[fluorescence artefact?]
CCSc1nnc(NC(=O)CSc2sc3c(O)cc(=O)[nH]c3c2C#N)s1,-20.7,91.0*,+,·,·
COc1ccccc1N1CCN(/N=C/c2c(C)nn(-c3ccccc3)c2C)CC1,40.5*,-6.1,i,-4.2,4.0
Nc1cc(Cl)ccc1N1CCCC1,12.1,108.2,i,8.8,1.2
COC(=O)CCC(=O)OC1(C)C(=O)C=C2C=C(C3CC3)N(Cc3ccco3)C=C2C1=O (centres undefined),30.3,88.3*,+,1.9,-6.3
CC(=O)Nc1ccc(-c2csc(NC(=O)C3CC(=O)N(c4ccc5c(c4)OCCO5)C3)n2)cc1 (centres undefined),18.9,59.8*,+,-2.6,5.4
SMILES,PABP1 MLLE inh,eIF4H FP inh,PABP polyA inh,eIF4E-4G inh,14-3-3 Bad inh
CCOCCCn1c(=N)c(C(N)=S)cc2c(=O)n3cccc(C)c3nc21,15.4,86.8*,+,-3.5,-3.5
CCCS(=O)(=O)NC(=O)C1(C)CCCN(C(=O)c2cc(OC)c(OC)c(OC)c2)C1 (centres undefined),-10.4,·,·,·,·
O=[N+]([O-])c1cccc(-c2csc(N/N=C/c3cccc(O)c3)n2)c1,0.9,-4.6,i,1.8,-15.5
COc1ccc(CNC(=O)Nc2ccc(C)cc2)cc1,11.1,-3.0,i,1.9,3.3
CC(=O)OCC1O[C@@H](O[C@@H]2C[C@H]3C(C)(C)[C@H](OC(C)=O)CC[C@]3(C)[C@H]3CC[C@]45C[C@]4(CC[C@H]5[C@@H](C)C[C@@H](O)[C@H](O)C(C)(C)O)[C@@]32C)[C@H](O)[C@@H](O)[C@@H]1O (some centres undefined),·,6.1,i,3.0,-8.8
CCOC(=O)c1cnc(-n2[nH]c(C)cc2=O)[nH]c1=O,-5.4,99.8*,+,-2.7,9.5
